This is an account of results in PubChem BioAssay (NCI).

Values joined by “and” are separate entries in the source; they are usually repeats but may differ in a detail not shown here. Equal values may be shown once. About 83,000 compounds went through this panel and 20% of them were active in at least one assay; those are over-represented in the sample as a whole.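 How to read the values: 0–100, growth inhibition (40 = 60% inhibited); 0, no net growth; -100 to 0, cell death (-40 = 40% of starting cells died; -100 = all dead).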 Active and inactive are the calls of the source. The calls were made as follows: active = growth percent below 10; inactive = the rest.

Test systems include NCI-H23 lung; NCI-H226 lung; NCI-H322M lung; HOP-62 NSCLC; NCI-H460 lung; HOP-92 NSCLC; NCI-H522 lung; A549/ATCC NSCLC; 786-0 renal; COLO 205 colon; DU-145 prostate; K-562 leukemia; MALME-3M melanoma; MDA-MB-231 breast; RXF 393 renal; SF-268 CNS; SF-295 CNS; SF-539 CNS; UACC-257 melanoma; M14 melanoma.
Holding throughout (test): NCI-60 one-dose screen, 48 h (100 = growth as untreated, 0 = no growth, -100 = all killed)
Holding throughout (conditions): 10 µM unless noted

Consider `CCN(CC)CCCC(C)Nc1cnc(C(=O)Nc2cc(F)cc3cccnc23)cn1` (stereo not given), for which the growth with NCI-H23 lung is 81.4% (inactive) and -25.1% (active); with NCI-H226 lung, 85.1% (inactive) and 49.5% (inactive); with NCI-H322M lung, 63.8% (inactive) and 0.121% (active); in the experiment with HOP-62 NSCLC, 64.1% (inactive) and -14.1% (active); in the experiment on NCI-H460 lung, 69.5% (inactive) and -75.9% (active); in the experiment with HOP-92 NSCLC, 37.5% (inactive) and -76.6% (active). Also, the growth in the experiment on NCI-H522 lung is 52.7% (inactive) and -59.4% (active); in the experiment on A549/ATCC NSCLC it was 58% (inactive) and 18.9% (inactive); in the experiment on 786-0 renal, 68.4% (inactive) and -55.1% (active); in the experiment with COLO 205 colon, 3.11% (active) and -50.9% (active); with DU-145 prostate, 63.3% (inactive) and -82.2% (active); in the experiment with K-562 leukemia, 3.95% (active) and 4.95% (active). For the same molecule, the growth with MALME-3M melanoma was -8.34% (active) and -76.1% (active); in the experiment with MDA-MB-231 breast, 59.4% (inactive) and -55% (active); in the experiment with RXF 393 renal, 33.8% (inactive) and -84.4% (active); in the experiment on SF-268 CNS, 51.9% (inactive) and -92.1% (active); in the experiment on SF-295 CNS it was 71.2% (inactive) and 3.03% (active); with SF-539 CNS it was 83.1% (inactive) and 8.22% (active). Moreover, the growth was 76.8% (inactive) and -12.4% (active) with UACC-257 melanoma; 21.9% (inactive) and -5.6% (active) in the experiment on M14 melanoma.

In the case of `CNc1ccc2nc3ccc(=[N+](C)C)cc-3sc2c1`, the growth in the experiment on NCI-H23 lung is 1.76% (active) and -7.91% (active); with NCI-H226 lung it was 63% (inactive) and 51.4% (inactive); in the experiment with NCI-H322M lung it was 30.7% (inactive) and 28.1% (inactive); in the experiment on HOP-62 NSCLC, 7.64% (active) and 7.54% (active); with NCI-H460 lung, 9.72% (active) and 11.9% (inactive); in the experiment on HOP-92 NSCLC it was 36.4% (inactive) and -4.83% (active). In addition, the growth in the experiment on NCI-H522 lung is -19.9% (active) and 8.62% (active); in the experiment on A549/ATCC NSCLC, 3.27% (active) and 5.26% (active); in the experiment with 786-0 renal it was 37.7% (inactive) and 20.6% (inactive); with COLO 205 colon, -22.3% (active) and -30.4% (active); with DU-145 prostate, 42.4% (inactive) and 7.81% (active); in the experiment with K-562 leukemia, 8.78% (active) and 22.8% (inactive). Also, the growth is -28.2% (active) and -24.3% (active) in the experiment on MALME-3M melanoma; 4.03% (active) and -13.7% (active) in the experiment on MDA-MB-231 breast; 58.3% (inactive) and 32.9% (inactive) in the experiment on RXF 393 renal; 5.13% (active) and 2.8% (active) with SF-268 CNS; -7.68% (active) and 7.95% (active) with SF-295 CNS; -6.95% (active) and -15.6% (active) with SF-539 CNS. The growth was -22.2% (active) and -27.4% (active) in the experiment on UACC-257 melanoma; 3.79% (active) and -23.3% (active) in the experiment with M14 melanoma.

For `NCCSC(C[N+](=O)[O-])c1ccccc1Cl` (stereo not given), the growth in the experiment with NCI-H23 lung is 95.6% (inactive); in the experiment with NCI-H226 lung, 99.1% (inactive); in the experiment on NCI-H322M lung it was 91.7% (inactive); in the experiment with HOP-62 NSCLC, 106% (inactive); with NCI-H460 lung it was 98.2% (inactive); in the experiment on HOP-92 NSCLC, 102% (inactive). Also, the growth in the experiment with NCI-H522 lung is 66.6% (inactive); with A549/ATCC NSCLC, -26.9% (active); in the experiment on 786-0 renal it was 101% (inactive); in the experiment on COLO 205 colon it was 99.2% (inactive); in the experiment on DU-145 prostate, 37.6% (inactive); with K-562 leukemia it was -48.3% (active). The growth with MALME-3M melanoma is 98.8% (inactive); in the experiment with MDA-MB-231 breast, 115% (inactive); in the experiment on RXF 393 renal, 11% (inactive); in the experiment with SF-268 CNS, 84.8% (inactive); in the experiment with SF-295 CNS it was 101% (inactive); in the experiment with SF-539 CNS it was 94.6% (inactive). Further, the results for the growth in the experiment with UACC-257 melanoma and with M14 melanoma were -3.93% (active) and 74.4% (inactive), respectively.

In the case of `CNC(=O)c1cccc(-c2ccc3c(N4CCOC[C@@H]4C)nc(N4CCOC[C@@H]4C)nc3n2)c1`, the growth in the experiment on NCI-H23 lung is 18.3% (inactive) and 10.2% (inactive); in the experiment with NCI-H226 lung, -11.5% (active) and -2.84% (active); in the experiment with NCI-H322M lung, 6.83% (active) and -14.6% (active); in the experiment on HOP-62 NSCLC, -3.27% (active) and -14.6% (active); with NCI-H460 lung, 11.4% (inactive) and 9.46% (active); in the experiment with HOP-92 NSCLC it was -25.3% (active) and -21.5% (active). Besides, the growth in the experiment with NCI-H522 lung was 10.4% (inactive) and -11.1% (active); with A549/ATCC NSCLC it was 4.83% (active) and -7.57% (active); with 786-0 renal, 0.967% (active) and -5.74% (active); in the experiment with COLO 205 colon it was 4.53% (active) and -11.4% (active); in the experiment with DU-145 prostate, 12.2% (inactive); with K-562 leukemia it was 25.3% (inactive) and 12.6% (inactive). Also, the growth was -32.1% (active) and -46.6% (active) with MALME-3M melanoma; 6.14% (active) and 4.21% (active) with MDA-MB-231 breast; -28.8% (active) and -33.9% (active) with RXF 393 renal; 9.04% (active) and 13.7% (inactive) in the experiment on SF-268 CNS; -37.4% (active) and -36.6% (active) in the experiment with SF-295 CNS; -26.5% (active) and -40.2% (active) in the experiment on SF-539 CNS. Moreover, the growth with UACC-257 melanoma is -21.2% (active) and -25.5% (active); in the experiment on M14 melanoma, -3.53% (active) and -5.57% (active).
